Rows were chosen to be rich in hits. Some 0.91% of all compounds tested hit in one or more screens of this group.
WRN inhibitor – WRN helicase (human) inhibition; Potency, µM (doses to about 114 µM), without a hit: at the highest dose activity change, negative = inhibition, usual class: inhibitors; AID 651768; Q14191; 360,000 tested, 0.46% active; WRN helicase unwinding, fluorescent forked duplex, kinetic; further: nearly all actives have a fitted effect of over 55% in size
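Enzyme (20 nM final) and test compound sit together 15 min at room temperature before substrate addition. Substrate is a single-forked duplex oligonucleotide (100 nM) labelled with fluorophore and quencher, with 2 mM ATP; helicase unwinding raises red fluorescence, read kinetically.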
RECQ1 inh-1 – blocks DNA unwinding by human RECQ1. P46063. RECQ1 DNA unwinding, red fluorescence kinetic read. Potency, µM (top dose mostly 57.3 µM), for the others: top-dose activity, negative = inhibition, most hits filed as inhibitors. 240,000 tested, 0.54% active. AID 2549;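 further: plate controls were vehicle for no effect and no enzyme for full effect; nearly all actives have a fitted effect of over 30% in size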
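50 nM RECQ1T1 preincubated 15 min with compound in Tris pH 8.0 buffer with MgCl2, DTT, Tween-20 and 2.5 ug/ml poly(dI-dC); started with 200 nM TAMRA/BHQ-2 forked duplex and 2 mM ATP. Unwinding read as fluorescence (525/598 nm), two reads 2 h apart.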
TR SRC2 fluor cs – alters Texas Red total fluorescence, flagging assay interference | 280,000 tested, 0.29% active | TRb/SRC2 Texas Red total fluorescence interference | Potency, µM (top dose mostly 106 µM), for inactives: at the top dose fluorescence change, negative = quenching; active means well fitted curve in either direction with a large enough effect; inconclusive means small, poorly fitted or top-dose-only effect
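Human TRb ligand-binding domain at 0.6 uM with 20 nM Texas Red SRC2 peptide in Tris buffer containing 1 uM T3 and 5% DMSO, incubated with compound 5 h at ambient temperature. Total fluorescence (555/632 nm) calculated as parallel + 2 × perpendicular.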
APEX1 inh – APE1 (human) endonuclease inhibition | recombinant APE1, TAMRA/BHQ-2 abasic DNA cleavage fluorescence | Potency, µM (titrated, usually from 65.8 µM), for the others: at the top dose activity change, negative = inhibition, most hits filed as inhibitors | 350,000 tested, 0.35% active | AID 2517;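 further: plate controls were vehicle for no effect and reference inhibitor for full effect; nearly all actives have a fitted effect of over 55% in size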
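Step 1: APE1 (0.75 nM) with compound, 15 min RT. Step 2: add 50 nM fluorophore/quencher THF duplex. Step 3: three fluorescence reads 60 s apart (525/598 nm); read 3 minus read 1 = reaction progress.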
TRb SRC2 PPI – inhibitors of human thyroid hormone receptor beta-SRC2 interaction. P10828. TRbeta-SRC2 peptide binding, fluorescence polarization; receptor liganded with 1 µM T3. Potency, µM (titrated, usually from 106 µM), inactives show top-dose activity change, negative = inhibition, usual class: inhibitors. 280,000 tested, 0.065% active;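 further: plate controls were bound peptide for no effect and peptide without receptor for full effect; nearly all actives have a fitted effect of over 50% in size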
Target sequence (P10828 whole entry, looked up): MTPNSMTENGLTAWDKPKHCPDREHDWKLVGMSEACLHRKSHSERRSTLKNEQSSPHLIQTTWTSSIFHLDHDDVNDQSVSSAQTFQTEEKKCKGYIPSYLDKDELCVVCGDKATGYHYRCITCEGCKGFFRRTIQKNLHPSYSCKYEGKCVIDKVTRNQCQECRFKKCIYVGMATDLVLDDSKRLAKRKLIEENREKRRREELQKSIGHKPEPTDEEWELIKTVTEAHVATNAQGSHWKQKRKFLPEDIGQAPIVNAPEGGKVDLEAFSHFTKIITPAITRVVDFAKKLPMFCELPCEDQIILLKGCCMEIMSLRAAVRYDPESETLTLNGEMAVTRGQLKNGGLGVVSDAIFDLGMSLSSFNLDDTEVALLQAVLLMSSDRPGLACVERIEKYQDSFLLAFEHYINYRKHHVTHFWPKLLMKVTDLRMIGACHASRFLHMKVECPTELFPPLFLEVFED
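Human TRb LBD (0.6 uM) plus Texas Red-labeled SRC2 peptide (20 nM), 1uM T3, 5% DMSO, 5 hr at ambient temperature. Decreased polarization (555/632 nm) flags inhibition; data normalized to free and bound peptide controls.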
BLM inh – inhibitors of human Bloom syndrome helicase BLM | P54132 | recombinant BLM DNA unwinding, fluorescence dequenching | Potency, µM (highest dose often 56.1 µM), inactives show at the highest dose activity change, negative = inhibition, most hits filed as inhibitors | 350,000 tested, 0.2% active | AID 2528;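 further: plate controls were vehicle for no effect and no enzyme for full effect; nearly all actives have a fitted effect of over 35% in size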
RECQ1 inh conf – confirmation of human RECQ1 helicase inhibitors; Potency, µM (titrated, usually from 229 µM), without a hit: at the top dose activity change, negative = inhibition, actives largely listed as inhibitors; 610 tested, 28% active; RECQ1 helicase DNA unwinding, fluorescence; shares compounds with RECQ1 inh-1; AID 2708; further: nearly all actives have a fitted effect of over 45% in size
RECQ1 ADP FP – counter-screen for RECQ1 inhibitors: ADP displacement; shares compounds with RECQ1 inh-1; ADP fluorescence polarization displacement counterscreen; Potency, µM (doses to about 228 µM), for inactives: at the top dose activity change, negative = inhibition, usual class: inhibitors; 530 tested, 27% active; AID 2711; further: nearly all actives have a fitted effect of over 45% in size
RECQ1 inh-2 – blocks human RECQ1 DNA unwinding; shares compounds with RECQ1 inh-1; recombinant RECQ1 DNA unwinding, red fluorescence; Potency, µM (highest dose often 119 µM), for inactives: top-dose activity, negative = inhibition, usual class: inhibitors; 1,100 tested, 15% active; further: nearly all actives have a fitted effect of over 50% in size
Starred values were filed as active, the others as inactive; i = inactive; ? = inconclusive; / = no result given; ! = not active in a repeat; [ ] = remark or other dose. Unless noted, the call rests on the fitted dose curve; in most records, active means well fitted curve in the direction sought with a large enough effect; inconclusive means small, poorly fitted or top-dose-only effect, or another doubt; inactive means no such curve, though single readings can be large; an effect the other way counts as inactive or inconclusive. Unless noted, on the % scale 0 is the no-effect control and ±100 the full control effect; potency means the concentration at half of the fitted maximal effect.

SMILES | WRN inhibitor | RECQ1 inh-1 | TR SRC2 fluor cs | APEX1 inh | TRb SRC2 PPI | BLM inh | RECQ1 inh-2 | others
C=CCN1C(=O)NC(=O)/C(=C\c2ccc(-c3ccccc3[N+](=O)[O-])o2)C1=O | ? | -3% | -2% | -8% | -5% | -4% | /
O=C(c1ccc(CS(=O)(=O)c2ccccc2)o1)N1CCC2(CC1)OCCO2 | -6%[11.6 µM] | ? | -5% | ? | -28% | -19% | ?
CCN1C(=O)C(=C2C=C(C)N(Cc3ccco3)C(C)=C2)C(=O)N(CC)C1=S | -4% | -3% | -1% | -3% | 2% | -5% | /
N#CCNC(=O)c1cnccc1C(F)(F)F | / | / | -2%[201 µM] | / | -3%[201 µM] | / | /
COc1cc2c(cc1OC)-c1c(OC)c(OC)cc3c1C(C2)N(C)CC3 (stereo not given) | 0% | 18% | 1% | -2% | -19% | 0% | /
COc1ccc2c3c([nH]c2c1)C(C)=NCC3 | -19% | 14µM*! | 0% | ? | -4% | ? | 50µM* | RECQ1 inh conf=-67%;RECQ1 ADP FP=18µM*
COc1ccc(-c2ccccc2)cc1NNC(=O)OC(C)C | / | / | -3%[201 µM] | / | 1%[201 µM] | / | /
O=C(c1ccc2nc(-c3ccco3)c(-c3ccco3)nc2c1)N1CCC2(CC1)OCCO2 | ? | 13µM* | -22% | ? | -7% | 28µM* | -7% | RECQ1 inh conf=18%[114 µM]
CCn1nc(-c2cccs2)nc2c(=O)n(C)c(=O)nc1-2 | -34% | 3.5µM* | -6% | -3% | ? | 1.1µM* | / | RECQ1 inh conf=?;RECQ1 ADP FP=7%[91.9 µM]
CN(C)C1C(=O)C(C(N)=O)=C(O)[C@@]2(O)C(=O)C3=C(O)c4c(O)cccc4[C@](C)(O)C3C(O)C12 (stereo not given in full) | / | 10µM* | -17% | ? | 4% | -7% | / | RECQ1 inh conf=-38%;RECQ1 ADP FP=7.1µM*
Clc1ccc(Cl)c(Cl)c1 | / | -7% | -1%[201 µM] | -1% | -6%[201 µM] | / | /
COC(=O)NS(=O)(=O)c1ccc(N)cc1 | / | / | 0%[201 µM] | / | 1%[201 µM] | / | /
CC[C@@]1(O)C(=O)OCc2c1cc1n(c2=O)Cc2cc3c(O)cccc3nc2-1 | / | ? | -5% | ? | 2% | -17% | ?

Assay outcomes from PubChem.
